{"source": "ChEMBL document CHEMBL2218924", "about": "“A broad activity screen in support of a chemogenomic map for kinase signalling research and drug discovery” (Biochem J, 2013)", "key": {"[1]": {"biological_target": "Ephrin type-A receptor 5 (Homo sapiens) (UniProt P54756)", "sequence (P54756 whole entry)": "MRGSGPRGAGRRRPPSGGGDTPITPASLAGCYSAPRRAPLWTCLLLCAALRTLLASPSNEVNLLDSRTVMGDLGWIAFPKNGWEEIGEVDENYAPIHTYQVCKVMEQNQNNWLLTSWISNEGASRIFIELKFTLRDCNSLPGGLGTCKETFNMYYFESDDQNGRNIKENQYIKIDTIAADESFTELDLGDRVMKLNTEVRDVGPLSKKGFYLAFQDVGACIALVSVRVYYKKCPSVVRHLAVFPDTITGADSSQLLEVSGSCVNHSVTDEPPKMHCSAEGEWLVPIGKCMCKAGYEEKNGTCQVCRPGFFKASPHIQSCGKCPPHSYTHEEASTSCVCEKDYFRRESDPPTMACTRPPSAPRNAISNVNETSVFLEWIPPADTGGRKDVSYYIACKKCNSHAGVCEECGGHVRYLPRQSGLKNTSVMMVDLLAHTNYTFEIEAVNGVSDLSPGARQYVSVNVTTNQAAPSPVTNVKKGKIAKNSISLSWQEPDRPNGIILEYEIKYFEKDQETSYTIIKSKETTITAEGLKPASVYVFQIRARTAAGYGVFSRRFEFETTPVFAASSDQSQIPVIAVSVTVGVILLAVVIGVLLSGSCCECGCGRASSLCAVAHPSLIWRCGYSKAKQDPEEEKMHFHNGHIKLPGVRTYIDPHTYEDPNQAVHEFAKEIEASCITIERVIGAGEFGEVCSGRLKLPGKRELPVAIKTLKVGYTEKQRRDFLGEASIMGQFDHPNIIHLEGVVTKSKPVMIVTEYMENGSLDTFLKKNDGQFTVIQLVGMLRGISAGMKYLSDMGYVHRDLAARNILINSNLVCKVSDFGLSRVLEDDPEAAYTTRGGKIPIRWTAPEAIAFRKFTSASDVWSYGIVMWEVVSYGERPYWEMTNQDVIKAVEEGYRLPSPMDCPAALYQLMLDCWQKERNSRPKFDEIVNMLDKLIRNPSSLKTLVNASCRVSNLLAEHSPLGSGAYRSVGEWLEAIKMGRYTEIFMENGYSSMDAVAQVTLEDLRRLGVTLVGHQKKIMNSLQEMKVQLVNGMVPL", "conditions": "at 1 µM; call rule not given here"}, "[2]": {"biological_target": "Ephrin type-A receptor 7 (Homo sapiens) (UniProt Q15375)", "sequence (Q15375 28-998 limits assumed)": "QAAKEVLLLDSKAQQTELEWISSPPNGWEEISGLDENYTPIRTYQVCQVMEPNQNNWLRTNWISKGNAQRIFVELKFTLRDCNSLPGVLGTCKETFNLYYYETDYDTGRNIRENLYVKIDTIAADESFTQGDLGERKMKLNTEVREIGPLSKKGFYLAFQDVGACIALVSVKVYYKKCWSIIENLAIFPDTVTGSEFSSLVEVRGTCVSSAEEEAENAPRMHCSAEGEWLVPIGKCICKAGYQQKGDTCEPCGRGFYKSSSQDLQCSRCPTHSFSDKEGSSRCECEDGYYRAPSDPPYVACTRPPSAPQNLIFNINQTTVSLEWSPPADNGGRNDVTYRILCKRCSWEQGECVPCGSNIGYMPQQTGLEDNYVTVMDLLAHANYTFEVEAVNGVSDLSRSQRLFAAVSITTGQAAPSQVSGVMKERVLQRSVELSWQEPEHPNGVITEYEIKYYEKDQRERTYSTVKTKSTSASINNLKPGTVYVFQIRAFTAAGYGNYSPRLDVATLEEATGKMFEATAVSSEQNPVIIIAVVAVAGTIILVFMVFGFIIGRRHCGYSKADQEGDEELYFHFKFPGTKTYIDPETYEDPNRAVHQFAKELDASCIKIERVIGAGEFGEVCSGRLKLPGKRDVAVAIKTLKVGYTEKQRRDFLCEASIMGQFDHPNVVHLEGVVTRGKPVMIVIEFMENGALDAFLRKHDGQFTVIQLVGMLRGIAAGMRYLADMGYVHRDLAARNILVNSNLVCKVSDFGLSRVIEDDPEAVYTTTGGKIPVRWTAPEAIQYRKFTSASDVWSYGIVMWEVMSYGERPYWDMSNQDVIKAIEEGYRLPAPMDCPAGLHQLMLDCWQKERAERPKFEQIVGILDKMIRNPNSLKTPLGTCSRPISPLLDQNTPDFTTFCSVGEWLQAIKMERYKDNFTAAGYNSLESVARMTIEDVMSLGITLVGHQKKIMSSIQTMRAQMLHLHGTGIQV", "conditions": "at 1 µM"}, "[3]": {"biological_target": "Ephrin type-A receptor 7 (Homo sapiens) (UniProt Q15375)", "conditions": "at 10 µM"}, "[4]": {"biological_target": "T1, Ephrin type-B receptor 3 (Homo sapiens) (UniProt P54753)", "T1 sequence (whole entry)": "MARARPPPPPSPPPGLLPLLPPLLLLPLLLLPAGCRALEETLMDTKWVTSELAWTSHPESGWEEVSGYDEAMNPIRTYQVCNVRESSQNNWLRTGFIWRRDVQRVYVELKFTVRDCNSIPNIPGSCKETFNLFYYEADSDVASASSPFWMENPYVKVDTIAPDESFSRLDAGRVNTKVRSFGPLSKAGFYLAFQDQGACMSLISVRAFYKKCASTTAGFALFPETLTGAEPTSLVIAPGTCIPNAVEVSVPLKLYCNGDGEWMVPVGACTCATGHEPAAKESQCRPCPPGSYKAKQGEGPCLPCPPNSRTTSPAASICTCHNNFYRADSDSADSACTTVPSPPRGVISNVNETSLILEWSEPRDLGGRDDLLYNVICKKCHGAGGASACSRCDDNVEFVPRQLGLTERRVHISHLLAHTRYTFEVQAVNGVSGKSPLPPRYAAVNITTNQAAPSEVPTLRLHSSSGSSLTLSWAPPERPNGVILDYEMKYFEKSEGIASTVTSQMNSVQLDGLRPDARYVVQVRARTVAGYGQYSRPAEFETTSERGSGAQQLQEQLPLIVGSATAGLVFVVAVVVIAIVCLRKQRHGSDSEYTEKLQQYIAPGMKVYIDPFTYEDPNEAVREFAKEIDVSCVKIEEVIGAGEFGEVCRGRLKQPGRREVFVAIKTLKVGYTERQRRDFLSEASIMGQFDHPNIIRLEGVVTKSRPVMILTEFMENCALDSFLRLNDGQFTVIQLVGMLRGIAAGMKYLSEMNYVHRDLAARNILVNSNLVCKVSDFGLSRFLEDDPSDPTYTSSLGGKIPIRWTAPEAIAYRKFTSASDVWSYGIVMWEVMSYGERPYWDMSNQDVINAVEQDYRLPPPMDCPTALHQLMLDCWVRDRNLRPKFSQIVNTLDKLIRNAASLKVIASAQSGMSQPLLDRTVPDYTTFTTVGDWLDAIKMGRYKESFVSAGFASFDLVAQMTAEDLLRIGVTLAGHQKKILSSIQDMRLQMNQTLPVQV", "conditions": "at 10 µM"}, "[5]": {"biological_target": "T2, Ephrin type-B receptor 4 (Homo sapiens) (UniProt P54760)", "T2 sequence (whole entry)": "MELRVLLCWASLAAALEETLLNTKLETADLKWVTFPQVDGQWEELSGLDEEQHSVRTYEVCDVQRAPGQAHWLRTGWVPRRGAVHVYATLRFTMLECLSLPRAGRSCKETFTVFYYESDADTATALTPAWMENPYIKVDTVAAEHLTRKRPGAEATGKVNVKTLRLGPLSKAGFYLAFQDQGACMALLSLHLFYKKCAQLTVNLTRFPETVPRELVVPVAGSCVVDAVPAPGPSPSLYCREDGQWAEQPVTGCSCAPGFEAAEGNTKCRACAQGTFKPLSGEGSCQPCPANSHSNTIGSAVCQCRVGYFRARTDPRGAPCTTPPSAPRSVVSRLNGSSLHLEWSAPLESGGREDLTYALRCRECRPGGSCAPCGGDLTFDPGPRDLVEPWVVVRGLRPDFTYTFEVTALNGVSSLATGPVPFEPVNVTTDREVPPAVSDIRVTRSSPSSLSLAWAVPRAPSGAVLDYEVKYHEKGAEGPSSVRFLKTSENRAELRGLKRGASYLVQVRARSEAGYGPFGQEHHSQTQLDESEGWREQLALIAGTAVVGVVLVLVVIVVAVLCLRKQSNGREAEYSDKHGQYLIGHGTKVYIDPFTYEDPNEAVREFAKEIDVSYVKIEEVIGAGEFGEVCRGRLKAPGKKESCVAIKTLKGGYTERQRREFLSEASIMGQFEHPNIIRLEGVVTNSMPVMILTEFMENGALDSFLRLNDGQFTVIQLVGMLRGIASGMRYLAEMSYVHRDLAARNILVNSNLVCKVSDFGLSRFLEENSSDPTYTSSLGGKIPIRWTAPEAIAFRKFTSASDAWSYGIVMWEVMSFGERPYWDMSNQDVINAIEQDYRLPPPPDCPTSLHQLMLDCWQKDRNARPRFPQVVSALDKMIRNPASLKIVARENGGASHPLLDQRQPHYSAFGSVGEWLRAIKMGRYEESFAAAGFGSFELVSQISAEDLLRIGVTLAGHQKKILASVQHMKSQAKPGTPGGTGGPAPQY", "conditions": "at 1 µM"}, "[6]": {"biological_target": "T2, Ephrin type-B receptor 4 (Homo sapiens)", "conditions": "at 10 µM"}, "[7]": {"biological_target": "Focal adhesion kinase 1 (Homo sapiens) (UniProt Q05397)", "sequence (Q05397 2-1052 limits assumed)": "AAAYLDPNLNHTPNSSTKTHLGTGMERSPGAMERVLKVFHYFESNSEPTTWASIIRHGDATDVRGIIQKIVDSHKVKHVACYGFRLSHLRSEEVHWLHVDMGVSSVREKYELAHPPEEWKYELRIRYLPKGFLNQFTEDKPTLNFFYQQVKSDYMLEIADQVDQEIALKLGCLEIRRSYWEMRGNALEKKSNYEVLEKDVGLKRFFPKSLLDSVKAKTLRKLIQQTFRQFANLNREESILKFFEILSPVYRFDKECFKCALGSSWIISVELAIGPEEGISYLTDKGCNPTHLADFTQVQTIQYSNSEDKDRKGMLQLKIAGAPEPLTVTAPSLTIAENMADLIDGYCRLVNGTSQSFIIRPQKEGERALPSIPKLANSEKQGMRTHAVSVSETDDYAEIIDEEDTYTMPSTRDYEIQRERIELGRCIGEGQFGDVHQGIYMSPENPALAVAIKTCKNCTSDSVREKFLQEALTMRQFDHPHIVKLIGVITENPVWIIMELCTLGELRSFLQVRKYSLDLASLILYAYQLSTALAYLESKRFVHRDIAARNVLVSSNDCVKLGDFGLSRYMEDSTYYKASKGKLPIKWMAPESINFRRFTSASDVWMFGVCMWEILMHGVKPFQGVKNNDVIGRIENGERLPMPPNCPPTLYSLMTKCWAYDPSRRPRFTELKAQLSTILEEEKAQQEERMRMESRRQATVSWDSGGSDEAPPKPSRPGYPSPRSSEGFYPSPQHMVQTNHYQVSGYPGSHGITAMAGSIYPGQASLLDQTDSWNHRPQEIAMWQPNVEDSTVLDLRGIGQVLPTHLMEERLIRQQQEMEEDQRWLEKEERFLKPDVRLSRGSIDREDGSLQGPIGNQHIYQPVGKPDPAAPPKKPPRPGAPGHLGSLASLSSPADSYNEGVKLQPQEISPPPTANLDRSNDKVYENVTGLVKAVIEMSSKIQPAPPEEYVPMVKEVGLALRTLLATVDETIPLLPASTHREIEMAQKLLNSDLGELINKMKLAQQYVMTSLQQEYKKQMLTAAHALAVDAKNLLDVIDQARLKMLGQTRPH", "conditions": "at 1 µM"}, "[8]": {"biological_target": "T3, Ephrin type-A receptor 3 (Homo sapiens) (UniProt P29320)", "T3 sequence (whole entry)": "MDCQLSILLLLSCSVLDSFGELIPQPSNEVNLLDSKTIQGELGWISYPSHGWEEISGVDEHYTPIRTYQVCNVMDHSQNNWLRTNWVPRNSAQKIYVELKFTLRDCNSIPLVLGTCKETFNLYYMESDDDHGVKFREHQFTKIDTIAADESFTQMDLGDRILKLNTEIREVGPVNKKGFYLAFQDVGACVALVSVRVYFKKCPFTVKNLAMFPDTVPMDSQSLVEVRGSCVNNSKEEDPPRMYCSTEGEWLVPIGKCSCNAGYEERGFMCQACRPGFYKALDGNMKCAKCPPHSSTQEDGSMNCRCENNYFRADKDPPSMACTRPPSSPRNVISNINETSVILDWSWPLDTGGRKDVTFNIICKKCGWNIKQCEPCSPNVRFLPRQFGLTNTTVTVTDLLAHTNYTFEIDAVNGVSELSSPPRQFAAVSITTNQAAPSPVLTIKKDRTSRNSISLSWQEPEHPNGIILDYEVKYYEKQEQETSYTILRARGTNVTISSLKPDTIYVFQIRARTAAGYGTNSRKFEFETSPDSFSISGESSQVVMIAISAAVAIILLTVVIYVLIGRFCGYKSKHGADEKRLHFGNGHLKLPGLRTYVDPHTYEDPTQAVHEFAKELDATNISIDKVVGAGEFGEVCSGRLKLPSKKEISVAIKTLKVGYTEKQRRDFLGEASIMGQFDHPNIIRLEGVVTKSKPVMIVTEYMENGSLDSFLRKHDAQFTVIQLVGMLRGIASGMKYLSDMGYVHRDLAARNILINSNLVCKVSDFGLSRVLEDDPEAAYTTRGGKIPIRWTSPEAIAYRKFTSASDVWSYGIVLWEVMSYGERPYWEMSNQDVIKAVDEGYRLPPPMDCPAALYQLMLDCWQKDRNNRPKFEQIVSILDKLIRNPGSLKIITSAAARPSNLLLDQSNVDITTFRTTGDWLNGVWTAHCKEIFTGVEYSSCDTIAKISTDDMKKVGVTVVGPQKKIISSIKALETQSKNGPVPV", "conditions": "at 10 µM"}, "[9]": {"biological_target": "Receptor tyrosine-protein kinase erbB-4 (Homo sapiens) (UniProt Q15303)", "sequence (Q15303 whole entry)": "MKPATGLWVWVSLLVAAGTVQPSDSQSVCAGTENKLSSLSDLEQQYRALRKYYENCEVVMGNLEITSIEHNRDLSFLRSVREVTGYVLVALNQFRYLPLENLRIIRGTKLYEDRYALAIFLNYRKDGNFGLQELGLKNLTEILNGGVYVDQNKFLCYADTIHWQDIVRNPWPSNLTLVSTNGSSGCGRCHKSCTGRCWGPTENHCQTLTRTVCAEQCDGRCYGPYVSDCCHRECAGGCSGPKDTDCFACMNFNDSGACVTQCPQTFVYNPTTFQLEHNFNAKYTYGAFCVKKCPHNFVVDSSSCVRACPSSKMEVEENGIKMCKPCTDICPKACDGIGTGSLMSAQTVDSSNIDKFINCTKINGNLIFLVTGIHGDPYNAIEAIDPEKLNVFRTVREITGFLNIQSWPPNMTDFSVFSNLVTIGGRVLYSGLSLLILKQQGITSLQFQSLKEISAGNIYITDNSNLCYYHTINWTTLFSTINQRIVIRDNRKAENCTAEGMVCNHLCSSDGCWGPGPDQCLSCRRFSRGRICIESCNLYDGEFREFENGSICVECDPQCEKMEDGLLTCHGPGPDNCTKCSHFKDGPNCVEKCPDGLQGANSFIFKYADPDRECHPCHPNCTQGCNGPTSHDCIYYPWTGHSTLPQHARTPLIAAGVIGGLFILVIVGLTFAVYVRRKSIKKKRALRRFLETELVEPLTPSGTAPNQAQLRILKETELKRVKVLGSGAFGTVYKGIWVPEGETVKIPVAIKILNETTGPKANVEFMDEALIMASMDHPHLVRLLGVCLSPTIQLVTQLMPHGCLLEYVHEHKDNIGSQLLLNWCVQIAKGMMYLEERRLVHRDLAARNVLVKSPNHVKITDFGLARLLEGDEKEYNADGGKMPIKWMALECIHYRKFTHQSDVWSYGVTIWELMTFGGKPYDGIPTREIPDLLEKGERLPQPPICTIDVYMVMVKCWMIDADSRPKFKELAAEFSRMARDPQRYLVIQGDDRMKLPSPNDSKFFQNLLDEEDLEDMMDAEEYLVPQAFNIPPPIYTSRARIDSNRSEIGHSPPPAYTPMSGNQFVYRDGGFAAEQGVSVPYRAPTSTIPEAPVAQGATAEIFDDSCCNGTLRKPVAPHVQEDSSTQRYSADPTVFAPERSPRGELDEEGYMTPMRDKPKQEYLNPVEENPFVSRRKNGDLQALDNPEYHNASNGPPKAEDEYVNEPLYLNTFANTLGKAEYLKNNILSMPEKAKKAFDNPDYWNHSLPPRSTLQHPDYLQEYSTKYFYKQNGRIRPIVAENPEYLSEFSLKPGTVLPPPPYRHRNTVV", "conditions": "at 10 µM"}, "[10]": {"biological_target": "T4, Ephrin type-A receptor 8 (Homo sapiens) (UniProt P29322)", "T4 sequence (whole entry)": "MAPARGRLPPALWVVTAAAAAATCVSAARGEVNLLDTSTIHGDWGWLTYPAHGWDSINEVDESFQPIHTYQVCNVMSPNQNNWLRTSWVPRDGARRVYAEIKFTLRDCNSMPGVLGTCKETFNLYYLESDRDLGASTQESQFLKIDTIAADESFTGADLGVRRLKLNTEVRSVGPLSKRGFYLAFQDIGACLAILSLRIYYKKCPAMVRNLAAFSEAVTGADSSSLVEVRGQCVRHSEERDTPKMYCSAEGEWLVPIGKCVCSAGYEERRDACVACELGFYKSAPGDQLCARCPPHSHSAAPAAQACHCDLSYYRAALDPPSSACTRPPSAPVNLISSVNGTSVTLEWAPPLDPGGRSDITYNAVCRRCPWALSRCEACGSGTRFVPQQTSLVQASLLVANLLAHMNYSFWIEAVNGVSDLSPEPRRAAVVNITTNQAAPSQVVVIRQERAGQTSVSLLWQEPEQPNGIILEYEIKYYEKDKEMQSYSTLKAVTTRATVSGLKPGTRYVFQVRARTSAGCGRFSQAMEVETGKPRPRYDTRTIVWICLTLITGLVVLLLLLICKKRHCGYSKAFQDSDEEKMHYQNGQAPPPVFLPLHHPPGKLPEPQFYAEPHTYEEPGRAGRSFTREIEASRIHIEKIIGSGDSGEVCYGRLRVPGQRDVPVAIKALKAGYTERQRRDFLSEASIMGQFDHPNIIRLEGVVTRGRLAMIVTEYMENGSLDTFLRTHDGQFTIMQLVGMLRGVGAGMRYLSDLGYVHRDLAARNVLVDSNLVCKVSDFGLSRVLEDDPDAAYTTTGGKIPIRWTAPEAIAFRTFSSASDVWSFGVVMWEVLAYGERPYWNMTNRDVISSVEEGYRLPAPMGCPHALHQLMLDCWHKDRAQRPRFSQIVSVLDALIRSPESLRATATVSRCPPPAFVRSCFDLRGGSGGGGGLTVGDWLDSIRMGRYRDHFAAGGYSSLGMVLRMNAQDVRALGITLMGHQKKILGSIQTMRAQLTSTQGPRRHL", "conditions": "at 1 µM"}, "[11]": {"biological_target": "T4, Ephrin type-A receptor 8 (Homo sapiens)", "conditions": "at 10 µM"}, "[12]": {"biological_target": "T1, Ephrin type-B receptor 3 (Homo sapiens)", "conditions": "at 1 µM"}, "[13]": {"biological_target": "T5, Ephrin type-B receptor 1 (Homo sapiens) (UniProt P54762)", "T5 sequence (whole entry)": "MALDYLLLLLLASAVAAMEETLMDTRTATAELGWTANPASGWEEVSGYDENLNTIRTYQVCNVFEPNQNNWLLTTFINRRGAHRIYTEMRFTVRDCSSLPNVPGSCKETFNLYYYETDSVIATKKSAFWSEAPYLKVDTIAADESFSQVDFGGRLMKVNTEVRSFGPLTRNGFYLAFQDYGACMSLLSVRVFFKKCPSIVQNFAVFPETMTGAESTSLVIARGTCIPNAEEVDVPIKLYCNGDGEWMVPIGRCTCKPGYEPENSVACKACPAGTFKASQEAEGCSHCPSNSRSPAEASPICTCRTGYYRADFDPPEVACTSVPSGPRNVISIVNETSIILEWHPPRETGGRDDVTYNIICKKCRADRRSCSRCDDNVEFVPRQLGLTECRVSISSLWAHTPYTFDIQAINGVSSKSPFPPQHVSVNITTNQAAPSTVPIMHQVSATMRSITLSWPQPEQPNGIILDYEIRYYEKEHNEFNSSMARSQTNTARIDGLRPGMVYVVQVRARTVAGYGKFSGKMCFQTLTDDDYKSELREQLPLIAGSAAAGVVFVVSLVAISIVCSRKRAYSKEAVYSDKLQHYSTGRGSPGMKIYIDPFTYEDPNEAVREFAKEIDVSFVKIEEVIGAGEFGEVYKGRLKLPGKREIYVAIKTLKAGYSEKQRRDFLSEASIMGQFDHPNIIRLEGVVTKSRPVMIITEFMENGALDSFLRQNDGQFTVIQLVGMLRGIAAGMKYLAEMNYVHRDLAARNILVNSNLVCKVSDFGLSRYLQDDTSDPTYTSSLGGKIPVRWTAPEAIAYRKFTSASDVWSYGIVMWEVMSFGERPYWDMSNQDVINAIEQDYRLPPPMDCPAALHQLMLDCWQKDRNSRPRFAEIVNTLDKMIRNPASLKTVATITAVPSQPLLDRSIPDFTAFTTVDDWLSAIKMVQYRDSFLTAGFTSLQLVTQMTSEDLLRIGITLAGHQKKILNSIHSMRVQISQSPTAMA", "conditions": "at 1 µM"}, "[14]": {"biological_target": "T5, Ephrin type-B receptor 1 (Homo sapiens)", "conditions": "at 10 µM"}}, "data": [{"smiles": "N#C/C(=C\\c1ccc(O)c(O)c1)C(=O)NCc1ccccc1", "values": [{"measurement": "residual activity", "setting": "[1]", "result": 101, "unit": "%"}, {"measurement": "residual activity", "setting": "[2]", "result": 104, "unit": "%"}, {"measurement": "residual activity", "setting": "[3]", "result": 85, "unit": "%"}, {"measurement": "residual activity", "setting": "[4]", "result": 133, "unit": "%"}, {"measurement": "residual activity", "setting": "[5]", "result": 129, "unit": "%"}, {"measurement": "residual activity", "setting": "[6]", "result": 102, "unit": "%"}, {"measurement": "residual activity", "setting": "[7]", "result": 127, "unit": "%"}]}, {"smiles": "CC(C)N(CCC(=O)c1ccc2ccccc2c1)Cc1ccccc1", "values": [{"measurement": "residual activity", "setting": "[8]", "result": 85, "unit": "%"}, {"measurement": "residual activity", "setting": "[9]", "result": 78, "unit": "%"}]}, {"smiles": "O=C1NC(=O)C(c2cn(CCCO)c3ncccc23)=C1c1cnccn1", "values": [{"measurement": "residual activity", "setting": "[8]", "result": 92, "unit": "%"}, {"measurement": "residual activity", "setting": "[10]", "result": 99, "unit": "%"}, {"measurement": "residual activity", "setting": "[11]", "result": 94, "unit": "%"}, {"measurement": "residual activity", "setting": "[12]", "result": "94% (inactive)"}, {"measurement": "residual activity", "setting": "[4]", "result": 99, "unit": "%"}, {"measurement": "residual activity", "setting": "[5]", "result": 92, "unit": "%"}, {"measurement": "residual activity", "setting": "[6]", "result": 98, "unit": "%"}]}, {"smiles": "O=C1NC(=O)C(c2c[nH]c3ccccc23)=C1c1c[nH]c2ccccc12", "values": [{"measurement": "residual activity", "setting": "[2]", "result": 99, "unit": "%"}, {"measurement": "residual activity", "setting": "[3]", "result": 67, "unit": "%"}, {"measurement": "residual activity", "setting": "[13]", "result": 83, "unit": "%"}, {"measurement": "residual activity", "setting": "[14]", "result": 39, "unit": "%"}, {"measurement": "residual activity", "setting": "[6]", "result": 82, "unit": "%"}, {"measurement": "residual activity", "setting": "[9]", "result": 73, "unit": "%"}, {"measurement": "residual activity", "setting": "[7]", "result": 122, "unit": "%"}]}]}
